Experimental data as given in PubChem BioAssay (NCATS).
Records with an inconclusive call do not appear. Activity calls are given as the source filed them. Unless noted, the call rests on the fitted dose curve; in most records, active means well fitted curve in the direction sought with a large enough effect; inconclusive means small, poorly fitted or top-dose-only effect, or another doubt; inactive means no such curve, though single readings can be large; an effect the other way counts as inactive or inconclusive.

Tests used:
[1] = AP1 Signaling Pathway (AID 357; active means well fitted curve in either direction with a large enough effect, not every such curve was filed as active;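 further: ME-180 reporter cells stimulated with EGF at its EC50 level; on the % scale 0 is the no-effect control and ±100 the full control effect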); conditions: ME-180 AP-1-bla reporter, EGF-induced, beta-lactamase ratio, 5 h; at 38 µM (top of the series)
How it was run: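 AP-1-bla ME-180 cells, Opti-MEM + 0.5% dialyzed FBS, plated overnight 37 °C. Cpd titration + EC50 EGF, 5 h 37 °C. CCF4 2.5 h RT; ex 405, em 460/530 ratio → %activity, AC50.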

[2] = molecular target: Cytochrome P450 1A2 (Homo sapiens) (UniProt P05177); experiment: p450-cyp1a2 (AID 410; calls by dose curve; further: potency means the concentration at half of the fitted maximal effect)
How it was run: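 Human CYP1A2 (20nM) demethylated Luciferin-ME at its Km (100uM) in 100mM KPO4. After 10 min compound preincubation, NADPH regeneration ran the reaction 60 min at room temperature. Luciferin was read by luminescence, normalized to 57 uM furafylline.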

[3] = NFAT Signaling Pathway (AID 444; active means well fitted curve in either direction with a large enough effect, not every such curve was filed as active;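 further: carbachol stimulus at about its EC50 of 1 µM final; on the % scale 0 is the no-effect control and ±100 the full control effect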); conditions: Jurkat NFAT-bla M1, carbachol, beta-lactamase ratio, 5 h; at 38 µM (top of the series)
How it was run: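 Jurkat cells carrying an NFAT-driven β-lactamase reporter and co-transfected muscarinic M1 receptor were treated with compound plus carbachol (1 uM final, an EC50 level) for 5 h at 37 °C. CCF4 loading followed for 1 h at RT; 460/530 nm ratio gave %activity.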

[4] = Stat Signaling Pathway (AID 446; active means well fitted curve in either direction with a large enough effect, not every such curve was filed as active;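 further: ME-180 cervical cancer cells given 40 pM IL-6 alongside compound; SIE-controlled beta-lactamase reporter measured as 460/530 nm FRET emission ratio; on the % scale 0 is the no-effect control and ±100 the full control effect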); conditions: ME-180 SIE beta-lactamase reporter, IL-6 stimulated, 5 h; at 38 µM (top of the series)
How it was run: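 ME-180 SIE-bla cells; overnight plating; cpd + IL-6 40 pM, 5 h, 37 C; LiveBLAzer 2.5 h RT; 460/530 nm emission ratio. Normalized to 300 pM IL-6 and 125 nM JAK inhibitor controls.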

[5] = molecular target: Glucocorticoid receptor (Homo sapiens) (UniProt P04150); experiment: GR-GFP Redistribution (AID 450;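 active means compounds whose dose series gives a full or clear partial fitted curve of increased nuclear translocation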; further: potency means the concentration at half of the fitted maximal effect); conditions: U2OS GR-GFP nuclear translocation, laser cytometry, 2 h
[6] = molecular target: Glucocorticoid receptor (Homo sapiens) (UniProt P04150); experiment: GR-EFC Redistribution (AID 451; calls by dose curve; further: potency means the concentration at half of the fitted maximal effect); conditions: CHO-K1 GR-EFC translocation, beta-gal luminescence, 2 h
How it was run: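 CHO-K1 cells stably expressing nuclear-localized β-gal enzyme acceptor and GR fused C-terminally to the enzyme donor fragment; ligand-driven nuclear translocation restores β-gal by complementation. Compounds titrated up to 46 uM final, 2 h at 37 °C; luminescence read.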

[7] = molecular target: Mitogen-activated protein kinase 10 (Mus musculus) (UniProt Q61831); experiment: JNK3 AlphaScreen Assay (AID 530; active means well fitted curve in either direction with a large enough effect, not every such curve was filed as active;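 further: kinase came from lysate of stimulated human HepG2 cells; signal reports phosphorylation of biotinylated GST-cJun 1-79 at Ser73 with 10 µM ATP; on the % scale 0 is the no-effect control and ±100 the full control effect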)
How it was run: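 JNK3 came from HepG2 lysates pre-activated with IL-1beta and TNF-alpha and phosphorylated biotinylated GST-cJun (1-79) at 10 uM ATP, pH 7.6, room temperature. Compounds were titrated. AlphaScreen signal used anti-phospho-cJun (Ser73) antibody.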

[8] = molecular target: Guanine nucleotide-binding protein G(i) subunit alpha-1 (Homo sapiens) (UniProt P63096); experiment: qHTS Assay for Inhibitors of RGS12 GoLoco Motif Activity (Green Fluorophore) (AID 879);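 further: 0% = labeled peptide with Gαi1 and full inhibition = labeled peptide alone without protein; negative values mean loss of peptide binding seen as reduced polarization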
How it was run: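 Fluorescence polarization assay: 50 nM Gαi1 with 10 nM FITC-labeled RGS12 GoLoco peptide in 10 mM Tris pH 7.5, 150 mM NaCl, 0.1 mM GDP, 0.05% NP40, 10 min at room temperature with compound.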

[9] = molecular target: Cytochrome P450 3A4 (Homo sapiens) (UniProt P08684); experiment: qHTS Assay for Activators of Cytochrome P450 3A4 (AID 885); further: nearly all actives have a fitted effect of over 65% in size
How it was run: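 20nM CYP3A4 + 25uM Luciferin-PPXE (=KM), 200mM KPO4; cpd 10 min RT; NADPH regen, 60 min RT; stop w/ detection buffer, 20 min; luminescence. Normalized to 57 uM ketoconazole.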

[10] = molecular target: Muscarinic acetylcholine receptor M1 (Rattus norvegicus) (UniProt P08482); experiment: qHTS Assay for Antagonists of Acetylcholine Muscarinic M1 Receptor: Kinetic Measurement of Intracellular Calcium Response (AID 943);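 further: Fluo-4 calcium signal as peak divided by basal fluorescence over 4 min; nearly all actives have a fitted effect of over 75% in size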
How it was run: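 CHO cells stably expressing rat M1 were loaded with no-wash Fluo-4 dye for 1 h at 37C, pre-incubated 10 min with compound, then challenged with EC80 carbachol (100 nM final); kinetic calcium read 4 min, peak/basal ratio.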

[11] = molecular target: Muscarinic acetylcholine receptor M1 (Rattus norvegicus) (UniProt P08482); experiment: qHTS Assay for Antagonists of Acetylcholine Muscarinic M1 Receptor: Measurement of IP-One Response (AID 944); further: nearly all actives have a fitted effect of over 75% in size
How it was run: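 CHO cells expressing rat M1 receptor, recovered overnight, were pre-incubated 10 min with compound, then stimulated 30 min with carbachol at EC80 (200 nM) in LiCl-containing buffer, pH 7.4. IP1 accumulation was read by HTRF (620/665 nm).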

[12] = molecular target: Pyruvate kinase (Leishmania mexicana) (UniProt Q27686); experiment: qHTS Validation Assay for Inhibitors of Leishmania Mexicana Pyruvate Kinase (AID 945);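 further: 0% = DMSO only neutral control wells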
How it was run: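 Eight-point qHTS titrations in triplicate, data normalized to DMSO neutral control. Reaction: 0.2 nM LmPYK E451W mutant, 0.5 mM PEP, 0.1 mM ADP, 7 mM MgCl2, pH 7.2, one hour at room temperature; luminescent ATP detection.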

[13] = molecular target: Pyruvate kinase PKM (Homo sapiens) (UniProt P14618); experiment: qHTS Assay for Activators of Human Muscle Pyruvate Kinase (AID 954; active means well fitted curve in the direction sought with a large enough effect, not every such curve was filed as active;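 further: 0% = uninhibited enzyme and -100% = no enzyme or full thiadiazolimine inhibition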)
How it was run: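 Luminescence from a luciferase ATP-detection/stop reagent reported PKM2 activity. Reactions contained 0.1 nM purified human enzyme, 0.5 mM PEP, 0.1 mM ADP and 7 mM MgCl2 at pH 7.2, run 1 h at RT.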

[14] = molecular target: Alpha-galactosidase A (Homo sapiens) (UniProt P06280); experiment: Counterscreen for Glucocerebrosidase Inhibitors: qHTS Assay for Human alpha-Galactosidase at pH 4.5 (AID 992); further: 0% is about no effect
How it was run: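 Enzyme at 2 nM final was combined with compound (0.7 nM to 77 uM) and 80 uM 4-methylumbelliferyl alpha-D-galactopyranoside in 50 mM citric acid, 0.005% Tween-20, pH 4.5. After 20 min at room temperature, fluorescence was read (Ex 365/Em 440 nm); AC50 came from Hill fits.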

[15] = molecular target: alpha-glucosidase (Oryza sativa, rice) (UniProt Q653V4); experiment: Counterscreen for Glucocerebrosidase Inhibitors: qHTS Assay for Rice alpha-Glucosidase at pH 5.0 (AID 997);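 further: 0% = full activity with enzyme and -100% = basal without enzyme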
How it was run: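 Rice alpha-glucosidase (4 nM final) with 400 uM 4-methylumbelliferyl-alpha-D-glucopyranoside in citrate buffer pH 5.0, 20 min at room temperature, stopped at pH 10; fluorescence 365/440 nm, compounds 0.7 nM–77 uM, AC50 from Hill fits.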

[16] = Validation of Assay for Modulators of Lamin A Splicing (AID 1459; active means well fitted curve in the direction sought with a large enough effect in the signal ratio; the % refers to the signal ratio;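 further: cells exposed to compound for two days before reading; 0% is about no effect; ratio rise marks activators and ratio drop marks inhibitors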)
How it was run: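 Splicing correction is reported by an EGFP-containing lamin A minigene in stably transfected S3 HeLa cells, while DsRed2 controls for viability and nonspecific signal. Cells are exposed to compounds for 48 hrs before the GFP over RFP ratio is taken.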

[17] = qHTS Assay for Lipid Storage Modulators (AID 1519; calls by dose curve); conditions: Drosophila S3 cells, BODIPY lipid droplet/cell ratio, laser cytometry, cells loaded with oleic acid
How it was run: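 Cells seeded at 5,000 per well were treated with compounds over a concentration series and loaded with oleic acid (400 uM, as added). Lipid droplet fluorescence (488 nm excitation, 500-530 nm channel) was read by laser-scanning cytometry and normalized to 20 uM Triacsin C.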

Chain of Glucocorticoid receptor (Homo sapiens) (P04150 whole entry, looked up, the tested form may be a part): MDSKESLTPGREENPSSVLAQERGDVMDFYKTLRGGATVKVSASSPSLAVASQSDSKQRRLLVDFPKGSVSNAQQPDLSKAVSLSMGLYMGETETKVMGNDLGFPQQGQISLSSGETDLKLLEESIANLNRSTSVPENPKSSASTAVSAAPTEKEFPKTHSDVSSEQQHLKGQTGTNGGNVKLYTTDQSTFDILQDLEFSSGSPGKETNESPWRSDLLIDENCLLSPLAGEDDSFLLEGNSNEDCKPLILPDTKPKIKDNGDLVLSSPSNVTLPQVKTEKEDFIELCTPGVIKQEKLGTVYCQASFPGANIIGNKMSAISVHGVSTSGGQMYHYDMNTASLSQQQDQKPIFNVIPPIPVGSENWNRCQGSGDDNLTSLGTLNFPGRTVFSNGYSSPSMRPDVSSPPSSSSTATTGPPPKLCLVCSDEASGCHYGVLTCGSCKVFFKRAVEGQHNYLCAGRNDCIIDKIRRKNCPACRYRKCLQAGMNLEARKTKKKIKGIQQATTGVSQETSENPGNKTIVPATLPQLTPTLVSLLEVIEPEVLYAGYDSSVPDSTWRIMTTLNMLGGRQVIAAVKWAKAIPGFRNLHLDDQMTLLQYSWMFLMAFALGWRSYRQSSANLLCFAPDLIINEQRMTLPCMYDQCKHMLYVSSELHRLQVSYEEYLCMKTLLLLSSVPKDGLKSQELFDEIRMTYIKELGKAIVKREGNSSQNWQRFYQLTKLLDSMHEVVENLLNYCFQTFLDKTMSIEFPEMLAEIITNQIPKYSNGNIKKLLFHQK
Chain of Muscarinic acetylcholine receptor M1 (Rattus norvegicus) (P08482 whole entry, looked up): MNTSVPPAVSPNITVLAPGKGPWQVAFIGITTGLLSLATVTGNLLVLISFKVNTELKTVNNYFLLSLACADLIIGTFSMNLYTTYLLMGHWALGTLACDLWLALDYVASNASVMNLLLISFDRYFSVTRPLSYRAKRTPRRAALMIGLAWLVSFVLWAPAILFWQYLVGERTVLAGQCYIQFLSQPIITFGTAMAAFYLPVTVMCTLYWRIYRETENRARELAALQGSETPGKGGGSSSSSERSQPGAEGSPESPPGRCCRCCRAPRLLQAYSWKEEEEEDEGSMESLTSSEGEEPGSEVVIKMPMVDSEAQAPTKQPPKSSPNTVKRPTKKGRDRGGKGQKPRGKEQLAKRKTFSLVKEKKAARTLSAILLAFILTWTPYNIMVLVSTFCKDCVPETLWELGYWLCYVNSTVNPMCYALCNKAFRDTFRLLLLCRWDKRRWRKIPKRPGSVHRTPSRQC
Chain of Alpha-galactosidase A (Homo sapiens) (P06280 whole entry, looked up): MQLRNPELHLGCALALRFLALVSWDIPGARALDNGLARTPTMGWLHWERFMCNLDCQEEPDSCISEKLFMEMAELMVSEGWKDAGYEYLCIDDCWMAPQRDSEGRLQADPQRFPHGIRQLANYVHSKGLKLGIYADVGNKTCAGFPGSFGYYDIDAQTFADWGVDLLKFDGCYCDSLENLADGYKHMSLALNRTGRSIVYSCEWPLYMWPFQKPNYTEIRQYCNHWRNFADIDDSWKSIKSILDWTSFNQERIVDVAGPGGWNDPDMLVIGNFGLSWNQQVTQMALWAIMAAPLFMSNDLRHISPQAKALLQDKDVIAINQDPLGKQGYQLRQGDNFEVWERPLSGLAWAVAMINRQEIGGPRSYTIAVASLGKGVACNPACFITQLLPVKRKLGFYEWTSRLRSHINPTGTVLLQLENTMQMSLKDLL
Chain of Cytochrome P450 3A4 (Homo sapiens) (P08684 whole entry, looked up): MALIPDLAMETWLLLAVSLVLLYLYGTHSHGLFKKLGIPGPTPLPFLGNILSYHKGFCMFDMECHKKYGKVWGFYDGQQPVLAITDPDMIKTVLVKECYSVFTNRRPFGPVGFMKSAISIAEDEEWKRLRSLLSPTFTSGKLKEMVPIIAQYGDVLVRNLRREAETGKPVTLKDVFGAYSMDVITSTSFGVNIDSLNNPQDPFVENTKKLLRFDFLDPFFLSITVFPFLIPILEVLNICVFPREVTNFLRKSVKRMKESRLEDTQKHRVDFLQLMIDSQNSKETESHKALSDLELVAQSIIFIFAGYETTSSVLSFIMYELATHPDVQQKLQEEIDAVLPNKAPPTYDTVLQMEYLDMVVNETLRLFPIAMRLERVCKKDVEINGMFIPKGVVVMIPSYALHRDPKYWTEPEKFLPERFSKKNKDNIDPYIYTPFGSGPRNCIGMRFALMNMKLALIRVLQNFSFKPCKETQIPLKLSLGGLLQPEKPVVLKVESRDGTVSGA
Chain of Cytochrome P450 1A2 (Homo sapiens) (P05177 whole entry, looked up): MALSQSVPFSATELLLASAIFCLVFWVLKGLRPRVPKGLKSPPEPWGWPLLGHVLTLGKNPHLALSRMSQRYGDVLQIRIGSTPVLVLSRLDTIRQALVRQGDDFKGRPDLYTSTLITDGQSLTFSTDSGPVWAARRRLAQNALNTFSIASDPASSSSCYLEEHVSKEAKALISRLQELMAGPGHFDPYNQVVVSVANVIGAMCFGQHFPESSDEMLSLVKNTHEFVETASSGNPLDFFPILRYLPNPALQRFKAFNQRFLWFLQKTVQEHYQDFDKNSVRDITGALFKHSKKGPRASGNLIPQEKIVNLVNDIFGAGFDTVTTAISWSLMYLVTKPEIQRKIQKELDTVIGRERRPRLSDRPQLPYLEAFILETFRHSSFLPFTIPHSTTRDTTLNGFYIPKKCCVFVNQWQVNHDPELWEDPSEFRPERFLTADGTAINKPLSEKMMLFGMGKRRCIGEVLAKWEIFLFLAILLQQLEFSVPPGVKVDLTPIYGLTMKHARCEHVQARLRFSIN
Chain of Guanine nucleotide-binding protein G(i) subunit alpha-1 (Homo sapiens) (P63096 whole entry, looked up): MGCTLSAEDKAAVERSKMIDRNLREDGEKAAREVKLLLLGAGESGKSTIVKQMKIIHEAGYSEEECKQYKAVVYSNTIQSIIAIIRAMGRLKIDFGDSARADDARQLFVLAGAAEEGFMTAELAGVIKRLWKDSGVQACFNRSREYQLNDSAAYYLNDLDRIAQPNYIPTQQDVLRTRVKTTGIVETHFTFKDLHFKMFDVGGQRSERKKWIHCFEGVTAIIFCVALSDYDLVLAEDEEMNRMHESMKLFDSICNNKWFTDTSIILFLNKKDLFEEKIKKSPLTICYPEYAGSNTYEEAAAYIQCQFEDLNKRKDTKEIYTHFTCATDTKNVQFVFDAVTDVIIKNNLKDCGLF
Chain of Pyruvate kinase PKM (Homo sapiens) (P14618 whole entry, looked up): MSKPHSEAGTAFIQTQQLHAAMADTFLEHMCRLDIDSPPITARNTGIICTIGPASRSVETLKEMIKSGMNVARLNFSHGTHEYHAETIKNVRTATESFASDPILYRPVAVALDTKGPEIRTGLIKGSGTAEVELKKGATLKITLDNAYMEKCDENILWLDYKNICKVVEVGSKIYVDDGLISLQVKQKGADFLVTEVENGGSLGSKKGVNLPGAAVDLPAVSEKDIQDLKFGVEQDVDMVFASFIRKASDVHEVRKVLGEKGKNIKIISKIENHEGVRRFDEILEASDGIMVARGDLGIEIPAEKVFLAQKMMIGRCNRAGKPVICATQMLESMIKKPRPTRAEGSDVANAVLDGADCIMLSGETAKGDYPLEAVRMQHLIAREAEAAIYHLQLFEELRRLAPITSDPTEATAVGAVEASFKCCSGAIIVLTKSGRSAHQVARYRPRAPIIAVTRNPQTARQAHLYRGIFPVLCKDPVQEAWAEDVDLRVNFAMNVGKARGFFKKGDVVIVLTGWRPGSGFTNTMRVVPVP
Chain of Pyruvate kinase (Leishmania mexicana) (Q27686 2-499 E452W): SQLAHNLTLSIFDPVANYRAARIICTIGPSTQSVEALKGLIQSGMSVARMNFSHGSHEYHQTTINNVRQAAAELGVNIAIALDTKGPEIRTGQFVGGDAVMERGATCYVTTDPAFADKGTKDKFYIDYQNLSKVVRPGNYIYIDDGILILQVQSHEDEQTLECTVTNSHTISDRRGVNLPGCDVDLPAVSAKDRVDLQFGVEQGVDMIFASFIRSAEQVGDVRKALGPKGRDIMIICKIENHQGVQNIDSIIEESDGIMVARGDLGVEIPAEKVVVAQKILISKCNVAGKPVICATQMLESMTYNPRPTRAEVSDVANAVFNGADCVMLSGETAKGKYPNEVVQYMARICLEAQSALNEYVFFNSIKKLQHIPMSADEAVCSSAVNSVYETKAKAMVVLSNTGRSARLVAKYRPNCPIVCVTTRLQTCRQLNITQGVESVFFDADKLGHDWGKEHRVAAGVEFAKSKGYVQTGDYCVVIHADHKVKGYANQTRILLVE

Cn1cnc2c(NC3CCCC3)ncnc21
active: Potency [2] 12.6 µM
-17.7%: max response ([17]; measured here: cell count channel max response)
inactive: activity change, negative = inhibition [1] -18% | activity change, negative = inhibition [3] -0.777% | activity, negative = inhibition [4] 11.1% | Potency [5] > 46 µM | Potency [6] > 46 µM | Potency [7] | outcome [8] | Potency [9] | Potency [10] | Potency [11] | Potency [12] | outcome [13] | outcome [14] | outcome [15] | outcome [16] | activity change, negative = inhibition ([17]; at 57.5 µM (top of the series)) -0.311%
-21%: max response ([17]; measured here: lipid channel max response)
